Reference: PubChem BioAssay (EPA / NIEHS)
Calls of active or inactive are those of the source. The calls were made as follows: active = hit-call score of the fitted dose curve at least 0.9, where 1 is the maximum; inactive = score below 0.9.

How the values were obtained:
Details in all cases: mRNA level, 48 h; actives raise or lower the signal
[1] = read-out: growth arrest and DNA damage 45 (GADD45A), GADD45A (gene 1647); test: LTEA_HepaRG_GADD45A: Life Technologies and Expression Analysis (LTEA) Assay for growth arrest and DNA damage 45 (GADD45A) using HepaRG (AID 2283458)
In short: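 Transcript induction or loss, quantified by TaqMan qRT-PCR against three housekeeping genes, is the read-out. HepaRG cells received chemicals for 48 h across eight half-log concentrations from 100 uM in 0.5% DMSO; gain and loss fitted relative to DMSO.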

[2] = read-out: Forkhead box O3 (FOXO3), FOXO3 (gene 2309); test: LTEA_HepaRG_FOXO3: Life Technologies and Expression Analysis (LTEA) Assay for Forkhead box O3 (FOXO3) using HepaRG (AID 2283459)
In short: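 qRT-PCR readout of FOXO3 transcript, normalized to three housekeeping genes (ACTB, GAPDH, POLR2A); gain or loss fitted against 0.5% DMSO vehicle. HepaRG cells, 48 h chemical exposure, 8-point half-log series, top 100 uM.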

[3] = read-out: ABC Transporter (ABCB1), ABCB1 (gene 5243); test: LTEA_HepaRG_ABCB1: Life Technologies and Expression Analysis (LTEA) Assay for ABC Transporter (ABCB1) using HepaRG (AID 2283460)
In short: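 HepaRG, 48 h exposure, 8-pt half-log series from 100 uM, 0.5% DMSO vehicle, duplicates. Readout: ABCB1 transcript by Fluidigm TaqMan qRT-PCR, housekeeping-normalized; bidirectional curve fit vs DMSO baseline.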

[4] = read-out: growth arrest and DNA damage 45 (GADD45B), GADD45B (gene 4616); test: LTEA_HepaRG_GADD45B: Life Technologies and Expression Analysis (LTEA) Assay for growth arrest and DNA damage 45 (GADD45B) using HepaRG (AID 2283461)
In short: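 Transcript level quantified by Fluidigm TaqMan qRT-PCR with three housekeeping genes for normalization, analyzed for up- or down-regulation against 0.5% DMSO. HepaRG cultures dosed 48 h at eight half-log concentrations up to 100 uM, duplicates.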

[5] = read-out: ABC Transporter (ABCC3), ABCC3 (gene 8714); test: LTEA_HepaRG_ABCC3: Life Technologies and Expression Analysis (LTEA) Assay for ABC Transporter (ABCC3) using HepaRG (AID 2283462)
In short: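 Transcript level by TaqMan qRT-PCR, normalised to three housekeeping genes, fitted in both directions relative to vehicle. Chemicals tested in duplicate at eight half-log concentrations up to 100 uM for 48 h on HepaRG cells (0.5% DMSO).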

[6] = read-out: ABC Transporter (ABCB11), ABCB11 (gene 8647); test: LTEA_HepaRG_ABCB11: Life Technologies and Expression Analysis (LTEA) Assay for ABC Transporter (ABCB11) using HepaRG (AID 2283463)
In short: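 HepaRG, 48 h exposure, 8-pt half-log CRC top 100 uM, 0.5% DMSO vehicle, duplicates. Readout: TaqMan qRT-PCR of ABCB11 mRNA, housekeeping-normalized (ACTB/GAPDH/POLR2A). Bidirectional fit vs DMSO baseline.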

[7] = read-out: ABC Transporter (ABCC2), ABCC2 (gene 1244); test: LTEA_HepaRG_ABCC2: Life Technologies and Expression Analysis (LTEA) Assay for ABC Transporter (ABCC2) using HepaRG (AID 2283464)
In short: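 Endpoint is ABCC2 transcript level from qRT-PCR, normalized to three housekeeping genes and fitted bidirectionally relative to DMSO. Human HepaRG cells received test chemical for 48 h at up to 100 uM (8 points, half-log steps, 0.5% DMSO), duplicate wells.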

[8] = read-out: Broad substrate specificity ATP-binding cassette transporter ABCG2 (Homo sapiens) (UniProt Q9UNQ0); test: LTEA_HepaRG_ABCG2: Life Technologies and Expression Analysis (LTEA) Assay for ABC Transporter (ABCG2) using HepaRG (AID 2283465)
In short: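 HepaRG, 48 h exposure, 8-pt half-log series from 100 uM, 0.5% DMSO vehicle, duplicates. Readout: ABCG2 transcript by qRT-PCR (Fluidigm array), housekeeping-normalized; bidirectional curve fit relative to DMSO baseline.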

[9] = read-out: ATP-citrate lyase (ACLY), ACLY (gene 47); test: LTEA_HepaRG_ACLY: Life Technologies and Expression Analysis (LTEA) Assay for ATP-citrate lyase (ACLY) using HepaRG (AID 2283466)
In short: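 qRT-PCR readout of ACLY transcript after 48 h chemical treatment of HepaRG cells; expression normalized to three housekeeping genes. Eight-point half-log series, highest 100 uM, 0.5% DMSO vehicle. Gain or loss fitted against DMSO baseline.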

[10] = read-out: Peroxisomal acyl-coenzyme A oxidase 1 (ACOX1) gene, ACOX1 (gene 51); test: LTEA_HepaRG_ACOX1: Life Technologies and Expression Analysis (LTEA) Assay for Peroxisomal acyl-coenzyme A oxidase 1 (ACOX1) gene using HepaRG (AID 2283467)
In short: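 HepaRG, 48 h chemical exposure, 8-pt half-log series from 100 uM top, 0.5% DMSO vehicle, duplicates. Readout: ACOX1 mRNA by Fluidigm qRT-PCR, housekeeping-normalized; bidirectional fit vs DMSO baseline.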

Measured: AC50

Chain of Broad substrate specificity ATP-binding cassette transporter ABCG2 (Homo sapiens) (Q9UNQ0 whole entry, looked up): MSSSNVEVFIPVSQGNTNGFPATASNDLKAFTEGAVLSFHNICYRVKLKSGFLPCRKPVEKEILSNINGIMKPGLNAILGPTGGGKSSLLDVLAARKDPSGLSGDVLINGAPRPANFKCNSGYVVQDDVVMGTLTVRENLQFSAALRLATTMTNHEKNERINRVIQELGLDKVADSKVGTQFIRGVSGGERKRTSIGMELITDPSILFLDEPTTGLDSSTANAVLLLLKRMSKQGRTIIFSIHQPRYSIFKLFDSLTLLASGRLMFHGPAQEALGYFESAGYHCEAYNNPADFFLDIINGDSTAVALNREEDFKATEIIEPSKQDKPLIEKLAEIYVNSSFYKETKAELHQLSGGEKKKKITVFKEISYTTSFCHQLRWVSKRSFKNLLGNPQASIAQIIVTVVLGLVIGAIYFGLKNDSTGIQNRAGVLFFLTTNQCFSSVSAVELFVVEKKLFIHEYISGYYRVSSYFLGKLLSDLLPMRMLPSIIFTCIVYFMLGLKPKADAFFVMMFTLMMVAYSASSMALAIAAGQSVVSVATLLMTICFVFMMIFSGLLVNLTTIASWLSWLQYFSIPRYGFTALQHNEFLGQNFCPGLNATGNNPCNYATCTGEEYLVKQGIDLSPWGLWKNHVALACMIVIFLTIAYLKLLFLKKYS

NC(=O)N(O)[C@@H]1C=C[C@H](Oc2cccc(Oc3ccc(F)cc3)c2)C1
inactive: [2] | [3] | [4]
active: [1] 64 µM | [5] 21.1 µM | [6] 68 µM | [7] 82.5 µM | [8] 34.9 µM | [9] 22.7 µM | [10] 65.1 µM

CN1CCC[C@H]1c1cccnc1
active: [10] 12.6 µM
inactive: all other assays above

COc1ccc([N+](=O)[O-])cc1N
inactive: all assays above

O=C(O)Cc1cc(I)c(Oc2cc(I)c(O)c(I)c2)c(I)c1
inactive: [3]
active: [1] 50.2 µM | [2] 24.8 µM | [4] 55.4 µM | [5] 52.4 µM | [6] 19.9 µM | [7] 57.7 µM | [8] 51.7 µM | [9] 56.3 µM | [10] 56.8 µM

COCC(C)OCC(C)O (stereo not given)
inactive: all assays above

CCCCCCC(=O)O
inactive: all assays above

CC(=O)NC1(c2cccc(F)c2)CCN(CC[C@@]2(c3ccc(Cl)c(Cl)c3)CN(c3ccccc3)C(=O)CO2)CC1
active: [3] 68.7 µM | [6] 20.8 µM | [7] 71.9 µM
inactive: all other assays above

CC(C)CCCCCCOC(=O)CCCCC(=O)OCCCCCCC(C)C
inactive: all assays above

OCCC(F)(F)C(F)(F)C(F)(F)C(F)(F)C(F)(F)C(F)(F)F
inactive: all assays above

CC(C)(C)CC(C)(C)c1ccc(O)c(-n2nc3ccccc3n2)c1
active: [3] 50 µM | [7] 50 µM | [8] 30.6 µM
inactive: all other assays above

CCCCC(CC)COC(=O)CCCCC(=O)OCC(CC)CCCC (stereo not given)
inactive: all assays above

Cc1cc(C)c(O)c(C)c1
active: [7] 26.8 µM
inactive: all other assays above

CCOC(=O)CC(O)(CC(=O)OCC)C(=O)OCC
inactive: all assays above

CCc1ccc(CCOc2ccc(CC3SC(=O)NC3=O)cc2)nc1 (stereo not given)
active: [1] 50 µM | [3] 11.2 µM | [4] 11.9 µM | [6] 76.8 µM | [8] 36.4 µM | [9] 50 µM | [10] 0.718 µM
inactive: [2] | [5] | [7]

COC(=O)CCCCC(=O)OC
inactive: all assays above

C#C[C@]1(O)CC[C@H]2[C@@H]3CCC4=CC(=O)CC[C@@H]4[C@H]3CC[C@@]21C
active: [3] 9.92 µM | [6] 0.24 µM | [7] 50 µM | [8] 15.4 µM
inactive: all other assays above

COCC(C)O (stereo not given)
inactive: all assays above

CN(C)C=O
inactive: all assays above

CC(=O)CC(C)(C)O
inactive: all assays above

CC[C@H](c1ccc(O)cc1)[C@@H](CC)c1ccc(O)cc1
active: [1] 77 µM | [3] 77.5 µM | [4] 66.9 µM | [7] 94.4 µM | [9] 83.9 µM | [10] 77.8 µM
inactive: [2] | [5] | [6] | [8]

O=c1c(-c2ccc(O)cc2)coc2cc(O)ccc12
inactive: all assays above

Cc1oc(-c2ccccc2)nc1CCOc1ccc(C[C@H](Nc2ccccc2C(=O)c2ccccc2)C(=O)O)cc1
active: [1] 12.4 µM | [2] 64.6 µM | [3] 26.5 µM | [4] 58.4 µM | [5] 32.5 µM | [6] 23.6 µM | [7] 28.9 µM | [8] 27.7 µM | [9] 22.6 µM | [10] 27.3 µM

CCCCCCCCCCCCCCCS(=O)(=O)Oc1ccccc1
active: [3] 13.3 µM | [7] 11.2 µM
inactive: all other assays above

Oc1cccc(O)c1
inactive: all assays above

Oc1cc2ccccc2c2ccccc12
active: [6] 38.9 µM
inactive: all other assays above

ClC1=C(Cl)C(Cl)(Cl)C(Cl)=C1Cl
inactive: all assays above

c1ccc2cc3c(ccc4ccccc43)cc2c1
active: [2] 6.54 µM | [3] 13.2 µM | [4] 20.1 µM | [6] 14.6 µM | [10] 18.8 µM
inactive: all other assays above

OCCC(F)(F)C(F)(F)C(F)(F)C(F)(F)C(F)(F)C(F)(F)C(F)(F)C(F)(F)F
inactive: all assays above

CC(C)(C)c1ccc(O)c(C(C)(C)C)c1
inactive: all assays above

CC(C)(C)c1cccc(C(C)(C)C)c1O
inactive: all assays above

CC(O)CO (stereo not given)
inactive: all assays above
